These results are taken from PubChem BioAssay (NCATS).

Assay [1] in a line: qHTS of pediatric cancer cell lines to identify multiple opportunities for drug repurposing: Primary screen for control Hh wild type fibroblast cells (AID 1347106). Note: nearly all actives have a fitted effect of over 55% in size. Note: potency is the fitted concentration of half-maximal effect. In a few lines: (§1)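 Cells (500-1,000/well) in growth media were settled 5 h at 37 degrees C, then given compounds for 48 h. Viability was read as CellTiter-Glo luminescence. Primary runs used MIPE at 11 points (0.78 nM-46 µM) and NPC at 8 points (0.59 nM-46 µM); follow-ups used 11 points.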
Background: Quantitative high-throughput screening tests each substance at several concentrations.

A short description of assay [2]: qHTS of pediatric cancer cell lines to identify multiple opportunities for drug repurposing: Primary screen for Rh30 cells (AID 1347107). Note: series mostly up to about 46 µM; nearly all actives have a fitted effect of over 75% in size. Summed up: as §1
Assay [3] in a line: qHTS of pediatric cancer cell lines to identify multiple opportunities for drug repurposing: Primary screen for Rh41 cells (AID 1347108).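 Note: series mostly up to about 46 µM; luminescence drop marks cytotoxic hits; nearly all actives have a fitted effect of over 70% in size.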 In a few lines: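 Quantitative HTS format: each compound titrated (MIPE 11 points from 0.78 nM, NPC 8 points from 0.59 nM) onto cells plated 5 hours earlier. After 48 h at 37 degrees C, CellTiter-Glo luminescence was recorded.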

Inconclusive results are not listed. Active and inactive are the calls of the source. Calls come from the whole dose curve; as a rule, active = well fitted curve in the direction sought with a large enough effect; inconclusive = small, poorly fitted or top-dose-only effect, or another doubt; inactive = no such curve, though single readings can be large; an effect the other way counts as inactive or inconclusive.

Turning to `O[C@@H](c1cc(C(F)(F)F)nc2c(C(F)(F)F)cccc12)[C@H]1CCCCN1`, the Potency entry in assay [1] is “inactive”.
In the case of `CC1(C)OC[C@@H]2O[C@@]3(C(=O)O)OC(C)(C)O[C@H]3[C@@H]2O1`, the Potency result in assay [1], in assay [2] and in assay [3] was “inactive” each time.
For `CN1CCN(C2=Nc3cc(F)ccc3Cc3ccccc32)CC1`, the Potency entry in assay [1], in assay [2] and in assay [3] was “inactive” in each case.
As to `CNCCCCOc1ccccc1Cc1ccccc1`, the Potency result in assay [1] and in assay [2] was “inactive” each time.
On to `CCN(CC)CCOc1ccccc1C(=O)CCc1ccccc1`, for which the Potency entry in assay [1], in assay [2] and in assay [3] was “inactive” each time.
With `CCO[C@@H]1O[C@H](C(COCc2ccccc2)OCc2ccccc2)[C@H](OCc2ccccc2)[C@H]1O` (stereo partly drawn), the Potency entry in assay [1] and in assay [2] was “inactive” each time.
`CCN(CC)CCNc1ccc(CO)c2sc3ccccc3c(=O)c12`: the Potency in assay [1] was 18.8 µM (active). Further, in assay [2], the Potency entry is “inactive”.
`CC(=O)OC[C@H]1O[C@@H](n2ncc(=O)[nH]c2=O)[C@H](OC(C)=O)[C@@H]1OC(C)=O`: the Potency result in assay [1], in assay [2] and in assay [3] was “inactive” each time.
Take `CCc1nn(CCCN2CCN(c3cccc(Cl)c3)CC2)c(=O)n1CCOc1ccccc1`: the Potency result in assay [1] and in assay [2] was “inactive” each time.
Regarding `O=C(Nc1ncc([N+](=O)[O-])s1)c1cccs1`, the Potency entry in assay [1] was “inactive”.
Regarding `O=C1c2cccc3c2[C@H](CCC3)CN1[C@@H]1CN2CCC1CC2`, the Potency entry in assay [1], in assay [2] and in assay [3] was “inactive” each time.
In the case of `CN1CCc2cccc3c2[C@H]1Cc1ccc(O)c(O)c1-3`, in assay [1], the Potency entry is “inactive”.
`O=C(CCN1CCN2CCCC2C1)N1c2ccccc2Sc2ccc(Cl)cc21` (stereo not drawn): the Potency result in assay [1], in assay [2] and in assay [3] was “inactive” in each case.
On to `O=C1C(CCS(=O)c2ccccc2)C(=O)N(c2ccccc2)N1c1ccccc1` (stereo not drawn), for which the Potency result in assay [1], in assay [2] and in assay [3] was “inactive” in each case.
In the case of `O=c1[nH]c(=O)n([C@H]2C[C@H](O)[C@@H](CO)O2)cc1F`, the Potency result in assay [1] is “inactive”.
Same read-out and setting: to `CC[C@]12CCCN3CCc4c(n(c5ccccc45)C(=O)C1)[C@@H]32` belongs “inactive”.
Take `O=C(Nc1ccccc1)OCC(CN1CCCCC1)OC(=O)Nc1ccccc1` (stereo not drawn): the Potency result in assay [1] and in assay [2] was “inactive” each time.
As to `FC1(F)C(F)(F)C(F)(F)C2(F)C(F)(F)C(F)(F)C(F)(F)C(F)(F)C2(F)C1(F)F` (stereo not drawn), the Potency result in assay [1], in assay [2] and in assay [3] was “inactive” in each case.
Take `Cc1cc(-c2ccccc2)nnc1NCCN1CCOCC1`: the Potency result in assay [1] and in assay [2] was “inactive” in each case.
Turning to `CCOC(=O)[C@@](C)(N)Cc1ccc(O)c(O)c1`, the Potency result in assay [1] is “inactive”.
As to `CCOC(=O)[C@H](CCc1ccccc1)N[C@@H](C)C(=O)N1[C@H](C(=O)O)C[C@@H]2CCC[C@@H]21`, the Potency entry in assay [1], in assay [2] and in assay [3] was “inactive” each time.
With `CCc1oc2ccccc2c1C(=O)c1cc(I)c(O)c(I)c1`, the Potency result in assay [1], in assay [2] and in assay [3] was “inactive” in each case.
`CC(=O)Nc1ccc(OC(=O)c2ccccc2OC(C)=O)cc1`: the Potency result in assay [1], in assay [2] and in assay [3] was “inactive” each time.
`CC(C)(C)CC(C)(C)c1ccc(O)c(-n2nc3ccccc3n2)c1`: the Potency entry in assay [1], in assay [2] and in assay [3] was “inactive” throughout.
With `NC(=O)n1c(O)c(C(=O)c2cccs2)c2cc(Cl)ccc21`, the Potency entry in assay [1], in assay [2] and in assay [3] was “inactive” throughout.
For `c1ccc(-c2nc[nH]c2-c2ccccc2)cc1`, the Potency result in assay [1], in assay [2] and in assay [3] was “inactive” each time.
As to `OC1C(O)C(O)C(O)C(O)C1O` (stereo not drawn), the Potency entry in assay [1], in assay [2] and in assay [3] was “inactive” throughout.
Turning to `O=S(=O)(O)c1ccc(O)cc1`, the Potency entry in assay [1], in assay [2] and in assay [3] was “inactive” throughout.
Turning to `O=C(O)C1(C(=O)O)CCC1.[NH2-].[NH2-].[Pt+2]`, the Potency entry in assay [1], in assay [2] and in assay [3] was “inactive” each time.
Consider `Cc1cc(NS(=O)(=O)c2ccc(N)cc2)nc(C)n1`, for which the Potency result in assay [1], in assay [2] and in assay [3] was “inactive” throughout.
On to `COc1ccc2c(c1)c1c3n2CCN(C)C3=NCC1`, for which the Potency result in assay [1], in assay [2] and in assay [3] was “inactive” throughout.
For `Cc1cc(CC(=O)O)c(C)n1-c1ccc(Cl)cc1`, the Potency entry in assay [1], in assay [2] and in assay [3] was “inactive” throughout.
On to `CCN1CCN(C(=O)N[C@@H](C(=O)N[C@@H]2C(=O)N3C(C(=O)O)=C(CSc4nnnn4C)CS[C@H]23)c2ccc(O)cc2)C(=O)C1=O`, for which the Potency entry in assay [1], in assay [2] and in assay [3] was “inactive” in each case.
`O=C1OC(CN2CCOCC2)CN1/N=C/c1ccc([N+](=O)[O-])o1` (stereo not drawn): the Potency entry in assay [1], in assay [2] and in assay [3] was “inactive” throughout.
For `CCCCC(CC)CN1CN(CC(CC)CCCC)CC(C)(N)C1` (stereo not drawn), the Potency result in assay [1], in assay [2] and in assay [3] was “inactive” each time.
As to `CC(=O)Nc1ccc(S(=O)(=O)Nc2ccc([N+](=O)[O-])cc2)cc1`, the Potency result in assay [1], in assay [2] and in assay [3] was “inactive” each time.
For the molecule `Cc1c[nH]c2ccccc12`, the Potency entry in assay [1], in assay [2] and in assay [3] was “inactive” each time.
With `NCc1ccccc1Sc1ccccc1CO`, the Potency entry in assay [1], in assay [2] and in assay [3] was “inactive” each time.
Take `Nc1ccc(S(=O)(=O)NCc2ccccc2)cc1`: the Potency result in assay [1], in assay [2] and in assay [3] was “inactive” throughout.
With `O=C(O)c1ccc(S(=O)(=O)N(Cl)Cl)cc1`, the Potency result in assay [1], in assay [2] and in assay [3] was “inactive” in each case.
Take `CCCCCCCCCCCCCC(=O)OC(C)C`: the Potency result in assay [1], in assay [2] and in assay [3] was “inactive” in each case.
Consider `c1ccc(CC2=NCCN2)cc1`, for which the Potency result in assay [1], in assay [2] and in assay [3] was “inactive” each time.
Consider `CC(C)=CCOc1ccc(/C=C/C(=O)c2ccc(OCC=C(C)C)cc2OCC(=O)O)cc1`, for which the Potency entry in assay [1], in assay [2] and in assay [3] was “inactive” throughout.
In the case of `Cn1c(=O)c2[nH]c(Br)nc2n(C)c1=O`, the Potency entry in assay [1], in assay [2] and in assay [3] was “inactive” in each case.
In the case of `CCCN(CCc1cccs1)[C@H]1CCc2c(O)cccc2C1`, the Potency result in assay [1], in assay [2] and in assay [3] was “inactive” in each case.
On to `Cl/C(=C\n1cncn1)c1ccc(Cl)cc1Cl`, for which the Potency entry in assay [1], in assay [2] and in assay [3] was “inactive” each time.
Turning to `COc1ccc(S(=O)(=O)N2c3ccc(Cl)cc3[C@@](O)(c3ccccc3Cl)[C@H]2C(=O)N2CCC[C@@H]2C(N)=O)cc1OC`, the Potency result in assay [1], in assay [2] and in assay [3] was “inactive” each time.
